# A selection: hits, their analogues and other compounds. The true share with any hit is near 0.9%.
# SRC3 TRFRET art: TR-FRET detection interference compounds, artefact control for PPARgamma SRC-3 recruitment agonists, biochemical, TR-FRET ratio | TR-FRET artefact counter-screen, PPARgamma/SRC-3 format; active compounds read high | TR-FRET ratio at 8 µM | actives 0.39% (n = 99,000) | AID 1048, 2008
# PPARg SRC1 recr: PPARgamma agonists recruiting SRC-1 coactivator, primary screen, biochemical | PPARgamma-SRC-1 coactivator recruitment biochemical assay | activation, % at 8 µM | actives 0.41% (n = 200,000) | AID 631, 2007; in the data active means activation above about 19%
# PPARg SRC-3 ag: PPARgamma agonists recruiting SRC-3 coactivator, primary screen, biochemical | activation, % at 8 µM | biochemical PPARgamma/SRC-3 coactivator recruitment assay | Peroxisome proliferator-activated receptor gamma (Homo sapiens), P37231 | actives 0.26% (n = 200,000); in the data active means activation above about 23%
# PPARg SRC-2 ag: agonists of PPARg-SRC-2 recruitment, primary screen, biochemical, HTS | Peroxisome proliferator-activated receptor gamma (Homo sapiens), P37231 | PPARgamma LBD-SRC-2 recruitment | activation, % at 8 µM | actives 0.34% (n = 200,000) | AID 1032, 2008; in the data active means activation above about 22%
# TR-FRET SRC-2 ct: TR-FRET signal artefacts, primary screen, artefact control for PPARgamma SRC-2 agonist project, biochemical; actives 0.4% (n = 200,000); TR-FRET artefact counter-screen; active compounds read high; TR-FRET ratio at 8 µM; AID 1049, 2008
# SRC1 TRFRET art: TR-FRET detection interference compounds, primary screen, artefact control for PPARgamma SRC-1 recruitment agonists, biochemical, TR-FRET emission ratio; TR-FRET detection artefact counter-screen; active compounds read high; TR-FRET ratio at 8 µM; actives 0.34% (n = 99,000); AID 1051, 2008; in the data active means TR-FRET ratio above about 2300
# PPARg SRC2 conf: agonists of PPARgamma SRC-2 coactivator recruitment, confirmation, biochemical, HTS; shares compounds with PPARg SRC-3 ag; biochemical SRC-2 recruitment by PPARgamma; activation, % at 8 µM; actives 52% (n = 790); AID 1297, 2008; in the data active means activation above about 22%
# PPARg SRC1 ag: PPARgamma agonists recruiting SRC-1 coactivator, confirmation, biochemical | shares compounds with PPARg SRC-3 ag | PPARgamma–SRC-1 coactivator recruitment biochemical assay | activation, % at 8 µM | actives 43% (n = 790) | AID 1300, 2008; in the data active means activation above about 20%
# PPARg SRC3 conf: PPARgamma-driven SRC-3 coactivator recruitment agonists, confirmation, biochemical. actives 29% (n = 790). shares compounds with PPARg SRC-3 ag. biochemical PPARgamma-SRC-3 coactivator recruitment, agonist mode. activation, % at 8 µM; in the data active means activation above about 24%
# Hits are given with their value; - = inactive; . = no result given. Unless noted, no stated cut-off is given here; in the data, active means TR-FRET ratio above about 2000; inactive means the rest.
SMILES,SRC3 TRFRET art,PPARg SRC1 recr,PPARg SRC-3 ag,PPARg SRC-2 ag,TR-FRET SRC-2 ct,SRC1 TRFRET art,PPARg SRC2 conf,PPARg SRC1 ag,PPARg SRC3 conf
CC1(C)OC(=O)C(=Cc2ccc(-c3ccc(S(N)(=O)=O)cc3)o2)C(=O)O1,-,-,-,-,-,-,.,.,.
CCOC(=O)c1cnc2c(C(F)(F)F)cccc2c1N1CCOCC1,.,-,-,-,-,.,.,.,.
Cc1ccc(-c2nnc(OCc3cccnc3)c3ccccc23)cc1,-,-,-,-,-,-,.,.,.
COc1cc(C(=O)Nc2nnc(-c3sccc3C)s2)cc(OC)c1OC,.,28.7,-,23.7,-,.,54.8,43.0,36.7
C/C(=N\NC(=O)c1cc(-c2ccc(C)s2)[nH]n1)c1ccco1,-,-,-,-,-,-,.,.,.
COCCCN(C(=S)Nc1cc(C)cc(C)c1)C(C)c1ccncc1 (configuration not stated),-,-,-,-,-,-,.,.,.
CCOC(=O)Cc1csc(NC(=O)CSc2nc(-c3ccccc3)c(C#N)c(=O)[nH]2)n1,-,-,-,-,-,-,.,.,.
O=c1[nH]cc(C(F)(F)F)cc1NS(=O)(=O)c1ccccc1[N+](=O)[O-],-,-,-,-,-,-,.,.,.
N#Cc1c(/N=C/C=C/c2ccccc2)sc2c1CCCC2,.,-,-,-,-,.,.,.,.
CCCCc1cc(=O)oc2cc(O)cc(O)c12,-,27.8,-,-,2054,2687,-,-,-
N#Cc1c(-c2cccs2)nc(SCc2ccc(Cl)cc2)[nH]c1=O,2717,32,24,43,2686,3031,36,25,24
CCCSc1nc2c(c(=O)[nH]c(=O)n2C)n1C,.,21.4,-,-,-,.,-,-,-
O=c1c2oc3ccccc3c2ncn1Cc1ccccc1F,.,-,-,-,-,.,.,.,.
Cc1ccc2nc3sc(C(=O)NCc4ccco4)c(N)c3cc2c1,.,-,-,-,-,.,.,.,.
CN(C)c1ccc(/C=C/C=C2/SC(=S)N(c3ccccc3)C2=O)cc1,.,20,-,-,-,.,30,21,-
COc1ccccc1NC(=O)c1ccc(-n2cncn2)nc1,-,-,-,-,-,-,.,.,.
NS(=O)(=O)c1ccc(CCNC(=O)c2cc(-c3ccccc3)nc3ccccc23)cc1,-,-,-,-,-,-,.,.,.
CCOc1ccccc1-c1n[nH]c(=S)o1,.,28.5,49.6,39.1,2292,.,43.0,29.9,27.9
CCOC(=O)CC1COCCN1Cc1cn(C)nc1-c1ccccc1F (configuration not stated),-,-,-,-,-,-,.,.,.
COc1cc(C(=O)NCCC(C)C)ccc1OCc1ccc(Cl)cc1Cl,-,48,47,-,-,-,-,45,38
CC(=O)Oc1cc2cccc(OC(C)=O)c(=O)c2c(OC(C)=O)c1OC(C)=O,-,-,-,-,-,-,-,-,-
CCOC(=O)C1(CCc2ccccc2)CCN(C(=O)[C@@H]2C[C@@H](C)NC(=S)N2)CC1,-,-,-,-,-,-,.,.,.
COc1ccccc1/C=C/C1=NC(=C\C=C/c2ccccc2)/C(=O)O1,-,-,40.6,-,-,-,-,-,-
